# Paper PMC9838217, “Structure of SALL4 zinc finger domain reveals link between AT-rich DNA binding and Okihiro syndrome”
# Positions count from the first letter of the chain named.
# Tests used:
# [1] = molecular target: T1, SALL4 ZFC4 R900W (HT-SELEX) (Mus musculus, UniProt Q8BX22 870-940, R900W); assay: HT-SELEX; high values mean tight binding; settings: protein: recombinant; vector His6-GST; dsDNA, one strand shown
# T1 sequence: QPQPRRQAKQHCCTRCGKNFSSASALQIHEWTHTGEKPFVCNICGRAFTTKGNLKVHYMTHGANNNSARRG
# How it was run: (§1)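 Library DNA (1.5 µg in cycle one, 200 ng in later cycles) was incubated with 1 µg of purified recombinant mouse SALL4 zinc finger cluster 4, residues 870–940, in 100 µl buffer (10 mM Tris–HCl pH 7.5, 50 mM NaCl, poly(dI-dC), DTT) at room temperature for 10 min. Up to 6 rounds of Ni2+ bead capture, washing, PCR amplification and reselection were run in triplicate. Reads from MiSeq sequencing were scanned for 6-mers. For each canonical k-mer, binding signal is its read fraction as fold change versus the original random library.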
# [2] = molecular target: T2, SALL4 ZFC4 G921D (HT-SELEX) (Mus musculus, UniProt Q8BX22 870-940, G921D); assay: HT-SELEX; high values mean tight binding; settings: protein: recombinant; vector His6-GST; dsDNA, one strand shown
# T2 sequence: T1 sequence with W31R, G52D
# How it was run: as §1
sequence,measurement,setting,value
ACGGGC,binding signal,[1],0.131 ± 0.00526 fold-change vs cycle 0
same,binding signal,[2],0.241 ± 0.0805 fold-change vs cycle 0
CTGCCC,binding signal,[1],0.166 ± 0.00951 fold-change vs cycle 0
same,binding signal,[2],0.291 ± 0.0763 fold-change vs cycle 0
CGACCA,binding signal,[1],0.322 ± 0.0112 fold-change vs cycle 0
same,binding signal,[2],0.456 ± 0.0665 fold-change vs cycle 0
AGCCGG,binding signal,[1],0.121 ± 0.00957 fold-change vs cycle 0
same,binding signal,[2],0.244 ± 0.0663 fold-change vs cycle 0
GCCCCA,binding signal,[1],0.158 ± 0.0152 fold-change vs cycle 0
same,binding signal,[2],0.275 ± 0.0854 fold-change vs cycle 0
CCACCG,binding signal,[1],0.209 ± 0.0206 fold-change vs cycle 0
same,binding signal,[2],0.322 ± 0.0675 fold-change vs cycle 0
